The values below come from PubChem BioAssay AID720650 (Broad Institute, 2013).

Calls of active or inactive are those of the source. The rule behind the calls is not given here.

This experiment in a line: Biochemical counterscreen for C difficile toxins, absence of UDPG, inhibitor dose response (AID 720650). The conditions noted are these: series mostly up to 19.5 µM; activity change, negative = inhibition: at the top concentration. A general note: The purpose of a counterscreen is to sort out artefacts and off-target activity.
With `COC(=O)/C=C/C(=O)Nc1ccc(O)c(Cl)c1`, the AC50 – broadly, the midpoint of the concentration-response curve, whichever way the signal moves – was 13.6 µM (active). `COc1ccc(/C=C\c2onc(C)c2S(=O)(=O)N2CCC(C(=O)NCCC(C)C)CC2)cc1`: the “activity change, negative = inhibition” value was -18.3% (inactive).

Consider `S=c1[nH]nc(-c2ccccn2)n1/N=C/c1ccc(Cl)cc1`, for which the “activity change, negative = inhibition” value is -5.11% (inactive). Consider `COc1ccc2cc3c(nc2c1)OCC3`, for which the “activity change, negative = inhibition” value was -17.2% (inactive). Same read-out and setting: next, `COc1cc(NC(=O)CCc2nnc3ccc(N4CCC(C)CC4)nn23)cc(OC)c1`: 15.7% (inactive). Take `Oc1ccc(Cc2ccc(Cl)cc2)c(O)c1`: the AC50 is > 39 µM (inactive). As for `COC(=O)c1sc2nc(SCc3ccccc3C)n(N)c(=O)c2c1C`, the “activity change, negative = inhibition” value is 4.71% (inactive). In the case of `O=C(C[C@@H]1CC[C@@H]2[C@H](COC[C@@H](O)CN2C(=O)c2ccccn2)O1)NC1CCC1`, the “activity change, negative = inhibition” value is -2.66% (inactive). As for `COc1ccc(-c2ccc3c(c2)[C@H]2[C@H](CCN2C(=O)Cc2cccnc2)[C@@H](CO)N3C)cc1`, the AC50 was 14.7 µM (active). `CNc1nc(C23CC4CC(CC(C4)C2)C3)cs1`: the “activity change, negative = inhibition” value was 2.94% (inactive). On the same count and under the same terms, the result for `CCCNC(=O)Nc1ccc2c(c1)C(=O)N(C)[C@@H]1CC[C@H](CC(=O)NC3CCC3)O[C@H]1CO2` reads -5.24% (inactive); that for `COc1ccc(OCc2cc(-c3ccc(Cl)cc3)no2)cc1`, -11.1% (inactive). For the compound `CCOC(=O)/C=c1/s/c(=C/c2ccc3cc(OC)ccc3c2)c(=O)n1CC(=O)NCC1CCCO1` (stereo not drawn), the “activity change, negative = inhibition” value is -9.72% (inactive). The same measure, in the same setting: the result for `CCOC(=O)[C@H]1[C@H]2COc3ccc(OC)cc3[C@@H]2N2C(=O)CN(Cc3ccc(Cl)cc3)C(=O)[C@@]12C` reads -8.66% (inactive).

For the compound `COc1cc(/C=C/C(=O)OCC(=O)NC(=O)NC(C)(C)C)ccc1O`, the “activity change, negative = inhibition” value is 6.81% (inactive).

With `COc1cccc(C(=O)COC(=O)c2ccc(NC(=O)c3ccccc3)cc2)c1`, the “activity change, negative = inhibition” value is 0.123% (inactive).

In the case of `CCCCn1c(-c2ccccc2C)nc2cc3[nH]c(=O)c(C(C)C)nc3cc21`, the “activity change, negative = inhibition” value is -15.5% (inactive). Still for that read-out and setting: next, `COc1cc(C=NNC(=O)c2ccccc2-n2cccc2)ccc1O`: 2.55% (inactive); `O=C1Cc2cc(S(=O)(=O)NCc3ccccc3Cl)cc3c2N1CCC3`: 6.63% (inactive). Regarding `CCOCCCNC(=O)C1CCN(S(=O)(=O)c2c(C)noc2/C=C\c2ccc(OC)cc2)CC1`, the AC50 entry is “inactive”.

For the compound `CC(C)Cc1nnc(NC(=O)CCC(=O)NCc2ccccc2Cl)s1`, the “activity change, negative = inhibition” value is -3.67% (inactive). Same read-out and setting: the result for `S=C(NCCc1ccccc1)Nc1ncccn1` reads -8.54% (inactive). With `O=C1CSC(=Nc2ccc(O)cc2)N1`, the AC50 is 17.6 µM (active).
